The list is not random: actives were taken first. Their share in the collection is about 6.9%.
MCF10A rereplic: A quantitative high throughput screen for small molecules that induce DNA re-replication in MCF 10a normal breast cells; MCF 10A DNA re-replication, Hoechst nuclear intensity, 48 h; Potency, µM (top dose mostly 46.1 µM), without a hit: top-dose activity, positive = re-replication, actives largely listed as activators; 2.9% of 350,000 active; AID 624296, 2012; further: potency means the concentration at half of the fitted maximal effect; % of control where 0% means no effect; nearly all actives have a fitted effect of over 50% in size
S-ASM inh: Inhibitors of Secretory Acid Sphingomyelinase (S-ASM): qHTS. Potency, µM (series often up to 57.5 µM), for the others: at the top dose activity change, negative = inhibition, actives largely listed as inhibitors. placental ASM, HMU-PC fluorogenic substrate, 60 min. Sphingomyelin phosphodiesterase (Homo sapiens), P17405. AID 504937, 2011. 0.006% of 340,000 active; further: potency means the concentration at half of the fitted maximal effect
Target sequence (P17405 47-631 limits assumed): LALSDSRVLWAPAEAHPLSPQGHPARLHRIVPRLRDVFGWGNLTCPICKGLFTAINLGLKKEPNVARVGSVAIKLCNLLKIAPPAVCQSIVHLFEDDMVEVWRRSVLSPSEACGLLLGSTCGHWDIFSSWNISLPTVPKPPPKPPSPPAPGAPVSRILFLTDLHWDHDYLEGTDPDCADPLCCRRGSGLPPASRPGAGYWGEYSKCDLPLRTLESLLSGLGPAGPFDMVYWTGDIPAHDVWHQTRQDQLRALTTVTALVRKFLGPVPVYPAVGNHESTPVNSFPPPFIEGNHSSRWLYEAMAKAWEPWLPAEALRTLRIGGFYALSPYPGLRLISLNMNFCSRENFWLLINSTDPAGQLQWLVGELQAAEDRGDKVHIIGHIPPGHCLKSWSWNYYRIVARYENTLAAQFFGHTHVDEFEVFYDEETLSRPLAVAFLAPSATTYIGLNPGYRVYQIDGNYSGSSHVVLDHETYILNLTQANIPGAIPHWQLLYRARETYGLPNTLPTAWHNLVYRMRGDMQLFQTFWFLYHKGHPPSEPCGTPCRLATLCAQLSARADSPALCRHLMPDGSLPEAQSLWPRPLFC
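Human placenta-derived ASM enzyme was preincubated with compound for 10 minutes at room temperature, then given fluorogenic substrate HMU-PC0 (9 uM final) for 60 minutes at 37 °C; a pH 10 stop preceded fluorescence reading at Ex 386/Em 447 nm.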
SW480 rereplic: A quantitative high throughput screen for small molecules that induce DNA re-replication in SW480 colon adenocarcinoma cells | 1.8% of 340,000 active | Potency, µM (series often up to 46.1 µM), for inactives: top-dose re-replication activation, actives largely listed as activators | AID 624297, 2012 | SW480 DNA re-replication, Hoechst DNA content imaging, 48 h; further: potency means the concentration at half of the fitted maximal effect; % of control where 0% means no effect; nearly all actives have a fitted effect of over 55% in size
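Readout is total intensity of Hoechst-stained nuclei, excited at 405 nm and collected at 500-530 nm. Compound treatment lasted 48 hr at 37 C in 5% CO2 before staining.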
Giardia kill: Small Molecules that selectively kill Giardia lamblia: qHTS. activity change, % at 7.66 µM, hits read low. 0.15% of 340,000 active. Giardia lamblia trophozoite viability; in the data active means activity change below about -80%; inconclusive means between about -30% and that limit;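 further: parasites exposed to compound for two days anaerobically before the ATP read; on the % scale 0 is the no-effect control and ±100 the full control effect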
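Giardia trophozoites, 100 cells per well, were exposed to compounds for 48 hrs at 37 deg C under anaerobic conditions; viability was then read as ATP content by bioluminescence after 15-30 min at room temperature.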
KB-V1 cytotox: qHTS assay for MDR1-selective chemotherapeutics: Primary screen using the drug-selected MDR subline cells KB-V1; KB-V1 MDR cells viability, CellTiter-Glo, 72 h; 3.4% of 400,000 active; Potency, µM (highest dose often 46.1 µM), most hits filed as cytotoxic; AID 1347076, 2019; further: potency means the concentration at half of the fitted maximal effect; on the % scale 0 is the no-effect control and ±100 the full control effect; nearly all actives have a fitted effect of over 60% in size
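qHTS viability screen in drug-selected KB-V1 MDR cells: 72 h compound treatment at 37 degrees C, ATP luminescence end point.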
KB-3-1 cytotox: qHTS assay for MDR1-selective chemotherapeutics: Primary screen using the parental adenocarcinoma cell KB-3-1; KB-3-1 viability, CellTiter-Glo ATP luminescence, 72 h; 1.4% of 400,000 active; Potency, µM (titrated, usually from 46.1 µM), most hits filed as cytotoxic; further: potency means the concentration at half of the fitted maximal effect; on the % scale 0 is the no-effect control and ±100 the full control effect; nearly all actives have a fitted effect of over 60% in size
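Cytotoxicity measured as CellTiter-Glo luminescence after 72 h at 37 C. Compound titrations were pinned onto drug-naive KB-3-1 parental adenocarcinoma cells grown in DMEM with 10% FBS, and normalized data fitted to concentration-response curves.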
An asterisk follows results filed as active; i = inactive; ? = inconclusive; . = no result given; [ ] = remark or other dose. Unless noted, the call rests on the fitted dose curve; in most records, active means well fitted curve in the direction sought with a large enough effect; inconclusive means small, poorly fitted or top-dose-only effect, or another doubt; inactive means no such curve, though single readings can be large; an effect the other way counts as inactive or inconclusive.

SMILES | MCF10A rereplic | S-ASM inh | SW480 rereplic | Giardia kill | KB-V1 cytotox | KB-3-1 cytotox
COc1cc(C(=O)OCc2ccc(C)cc2)cc(NC(=O)c2cccs2)c1OC | 23µM* | 37% | ? | 7 | ? | i
Cc1cc(-c2ccccc2)nc(-c2ccccc2)c1C | 26% | 0% | -1% | 20 | i | i
CCn1c(SCC(=O)N/N=C/C=C\c2ccccc2[N+](=O)[O-])nc2ccccc21 | 15% | -6% | -1% | -2 | 7.3µM* | ?
CN(C)S(=O)(=O)c1cccc2c1C(=O)c1ccccc1C2=O | -24% | 1% | 21µM* | -1 | i | i
CC1CC(C)CN(c2ccc(-n3cnnn3)cc2[N+](=O)[O-])C1 (centres undefined) | -2% | -20% | 2% | -6 | ? | 5.2µM*
COc1ccc(CN2CC[C@H]3C=CC[C@@H](C(=O)N4CCN(c5ccccc5)CC4)[C@H]3C2=O)cc1OC | . | . | . | . | i | i
COc1ccccc1C(C[N+](=O)[O-])c1c(N)n(C)c(=O)n(C)c1=O (centres undefined) | ? | 10% | ? | 9 | 7.3µM* | ?
CCN(CC(=O)Nc1ccccc1OC)C(=O)c1cc(-c2ccccc2)nn1-c1ccccc1 | ? | . | ? | 8 | i | i
CCOC(=O)c1c(NC(=O)C(=O)N/N=C/c2ccccc2O)sc2c1CCCCC2 | -1% | 12% | ? | -27 | 3.7µM* | ?
CCOc1ccc(-n2c(=O)c3c(C)c(C)sc3n(CC(=O)Nc3ccc(CC)cc3)c2=O)cc1 | . | . | . | . | i | i
Cc1cccc(N(C)S(=O)(=O)c2ccc(-c3cnc(C4CC4)o3)cc2)c1 | 23µM* | -10% | 0.15µM* | 10 | ? | ?
Cc1ccccc1Cn1nc(C)c(NC(=O)C2(C)CC2(Cl)Cl)c1C (centres undefined) | 7% | . | 18µM* | 1 | ? | i
COc1cccc(-c2c(-c3cc(OC)cc(OC)c3)n(C)c3ccc(-c4cnc(OC)nc4)cc23)c1 | ? | -1% | 2% | -13 | ? | 13µM*
CCN(CC)C(=O)CSc1nc(-c2ccc(C)cc2)nc2c1Cc1c(CO)cnc(C)c1O2 | . | . | . | . | i | i
CCc1cccc(NS(=O)(=O)c2ccc3c(c2)CC(C)N3C(=O)C2CC2)c1 (centres undefined) | . | . | . | . | 13µM* | ?
CC(C)(C)c1ccc(NC(=O)NC2CCCc3ccccc32)cc1 (centres undefined) | ? | 0% | ? | 13 | 21µM* | ?
Cc1cccc(Cl)c1NC(=O)N1CCCN(c2nc3ccc(Cl)cc3s2)CC1 | 11% | -3% | 1% | -4 | ? | ?
Cc1nc2ccccc2n1CC(=O)NC1CCCCCC1 | 0% | -1% | -12% | -7 | 15µM* | ?
Cc1nnc(N2CCCC(C(=O)NCCc3ccccc3)C2)c2nn(-c3ccccc3)c(C)c12 (centres undefined) | . | . | . | . | i | i
CCOc1ccc(S(=O)(=O)Nc2ccc3oc(C)c(C(=O)OCCOC)c3c2)cc1 | . | . | . | . | ? | 5.8µM*
CCN(CC)CCCNC(=O)CSc1nc2nc(C)c(Cc3c(F)cccc3Cl)c(C)n2n1 | . | . | . | . | i | i
NC(=O)C1CCN(Cc2nc3ccccc3c(=O)[nH]2)CC1 | 425%[0.0737 µM] | 5% | -2% | 1 | i | i
N#C/C(=C\c1ccc(-c2ccc(F)cc2F)o1)c1nc2ccccc2[nH]1 | . | . | . | . | ? | i
COC(=O)c1ccc(NC(=O)c2cc3cc(C)ccc3n2C)cc1 | . | . | . | . | i | i
CC1=C(C(=O)Nc2ccc(C)cc2C)C(c2ccccc2)n2ncc(C(=O)Nc3ccccc3)c2N1 (centres undefined) | . | . | . | . | i | i
SMILES | MCF10A rereplic | S-ASM inh | SW480 rereplic | Giardia kill | KB-V1 cytotox | KB-3-1 cytotox
Cc1ccc(-n2ncc3c(NCCc4ccccc4)ncnc32)cc1Cl | . | . | . | . | i | i
CCOc1cc(C(=S)N2CCCCC2)ccc1OS(=O)(=O)c1ccc(Cl)cc1 | ? | -2% | 20% | 0 | 2.9µM* | ?
COc1ccc(OCC(=O)NNc2c3ccccc3nc3ccccc23)cc1 | ? | -1% | -3% | -3 | 4.6µM* | ?
COc1ccc(OCc2nnc(SCC(=O)N3c4ccccc4Sc4ccc(Cl)cc43)o2)cc1 | -126%[0.0737 µM] | -1% | 1% | -13 | i | i
Cc1ccn2c(=O)cc(COc3ccc(NC(=O)COc4ccc(C)c(C)c4)cc3)nc2c1 | . | . | . | . | i | i
Cc1ccc(-c2nc3ncccc3o2)cc1NC(=O)c1ccc(-c2ccc(Cl)cc2)o1 | . | . | . | . | i | i
Cc1cccn2c(=O)c3cc(C(=O)NCC4CCCO4)c(=N)n(CC4CCCO4)c3nc12 (centres undefined) | 4.6µM* | i | 3.7µM* | -14 | i | i
COc1ccccc1NC(=O)COc1ccc(Br)cc1CNCCCN1CCOCC1 | ? | 6% | ? | 15 | i | i
COc1ccccc1N1CCN(C(=O)c2ccc3[nH]c4c(c3c2)CC(C)CC4)CC1 (centres undefined) | ? | -2% | 11% | -3 | 21µM* | i
COc1ccc(-n2c(C)cc(C(=O)Cn3nc(C(=O)O)c4ccccc4c3=O)c2C)cc1 | 13% | -13% | 10% | 13 | 15µM* | i
CCOC(=O)c1c(NC(=O)CSc2nnnn2C)sc(C)c1-c1ccc(C)cc1 | ? | -23% | 17% | -4 | 13µM* | ?
N#Cc1c(NC(=O)CSc2nc3c(c(C(F)(F)F)n2)CCc2ccccc2-3)sc2c1CCCC2 | 4% | -1% | -21% | 6 | ? | i
CC(=O)c1cccc(N(CC(=O)NC2CCCC2)C(=O)c2csnn2)c1 | -18% | 3% | -15% | -14 | i | i
O=C1N=C(N2CCN(c3ccccc3)CC2)S/C1=C\c1cn[nH]c1-c1ccccc1 | -85% | -4% | -6% | -2 | ? | ?
Cc1nc2nc(C)c(CCC(=O)N3CCc4ccccc43)c(C)n2n1 | 2% | 1% | -6% | -17 | 21µM* | i
N#Cc1c(N2CCCC(O)C2)nc(N)c2c(N)nc3c(c12)CC(=O)N3C12CC3CC(CC(C3)C1)C2 (centres undefined) | ? | 246% | 4.6µM* | -1 | 15µM* | 4.1µM*
CCOc1ccc(CN(C)C(=O)CCl)cc1 | ? | 1% | 16µM* | -7 | ? | ?
CCCn1nnc(NC(=O)/C=C/c2ccco2)n1 | 30% | 3% | 21µM* | 1 | i | i
C=CCn1c(SCC(C)=O)nc2scc(-c3ccc(C)o3)c2c1=O | ? | -2% | -5% | -17 | i | i
CC(C)(C)c1ccc(/C=N/Nc2nncn2N)cc1 | 12µM* | 2% | 26% | 22 | i | i
Cc1ccc(S(=O)(=O)N2CCN(c3nc(-c4cccs4)nc4ccccc34)CC2)c(C)c1 | . | . | . | 4 | . | .

Compound activity: PubChem, National Center for Advancing Translational Sciences (NCATS)
